Among the data in PubChem BioAssay (Tox21) are Potency and outcome values, retold here.

Each structure is given as a SMILES string. Records with an inconclusive call do not appear. Active and inactive are the calls of the source. Unless noted, the call rests on the fitted dose curve; in most records, active means well fitted curve in the direction sought with a large enough effect in the repeat runs; inconclusive means weak or mixed curves; inactive means no such curve, though single readings can be large; an effect the other way counts as inactive or inconclusive.

Assay [1] is described as follows: qHTS assay to identify small molecule antagonists of the glucocorticoid receptor (GR) signaling pathway - cell viability counter screen (AID 720693). Further: nearly all actives have a fitted effect of over 55% in size. In general terms: Quantitative high-throughput screening tests each substance at several concentrations.
The nature of assay [2]: qHTS assay for identifying genotoxic compounds that show differential cytotoxicity against isogenic chicken DT40 cell lines with known DNA damage response pathways - wild type cell line (AID 743012). Further: nearly all actives have a fitted effect of over 60% in size. The method, boiled down: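 Parental DNA repair-proficient DT40 cells, 300 per well, were pre-incubated ~0.5 h at 37 C/5% CO2, pin-dosed with compounds in DMSO, then incubated 40 h. Viability was read as CellTiter-Glo luminescence after 30 min at room temperature.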

Assay [3] in a line: qHTS assay for identifying genotoxic compounds that show differential cytotoxicity against isogenic chicken DT40 cell lines with known DNA damage response pathways - Rev3 mutant cell line (AID 743014). Further: nearly all actives have a fitted effect of over 55% in size.
Assay [4] can be described thus: qHTS assay for identifying genotoxic compounds that show differential cytotoxicity against isogenic chicken DT40 cell lines with known DNA damage response pathways - Rad54/Ku70 mutant cell line (AID 743015). Further: nearly all actives have a fitted effect of over 60% in size.
Assay [5] in a line: qHTS assay to identify small molecule antagonists of the androgen receptor (AR) signaling pathway - cell viability counter screen (AID 743033; further: nearly all actives have a fitted effect of over 45% in size).
Assay [6] can be described thus: qHTS assay to identify small molecule antagonists of the androgen receptor (AR) signaling pathway using the MDA cell line - cell viability counter screen (AID 743041; further: nearly all actives have a fitted effect of over 45% in size). A digest of the protocol:
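MDA-kb2 AR-luc human breast carcinoma cells (MMTV-luciferase, AR/GR responsive) were treated with compounds plus R1881 agonist for 16 h at 37 °C. Viability was read as CellTiter-Fluor fluorescence in the same wells as the reporter assay.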

Assay [7] is described as follows: qHTS assay to identify small molecule antagonists of the thyroid receptor (TR) signaling pathway - cell viability counter screen (AID 743064). Further: nearly all actives have a fitted effect of over 50% in size. A digest of the protocol:
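Counter screen for cytotoxicity: compound plus T3 (1 nM final) on GH3.TRE-Luc cells, 23.5 h at 37 °C, then fluorescence viability readout with CellTiter-Fluor.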

Assay [8] can be described thus: qHTS assay to identify small molecule antagonists of the thyroid receptor (TR) signaling pathway (AID 743065). Further: series mostly up to about 70 µM; nearly all actives have a fitted effect of over 55% in size. A digest of the protocol: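 GH3.TRE-Luc rat pituitary cells carrying two TR response elements driving luciferase were plated for 4 h, given compound plus 1 nM T3 (final), and incubated 23.5 h at 37 C. ONE-Glo luminescence measured reporter inhibition; CellTiter-Fluor fluorescence tracked cytotoxicity.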

Assay [9] deals with thyroid hormone receptor (rat, GH3 cells). In words: qHTS assay to identify small molecule agonists of the thyroid receptor (TR) signaling pathway (AID 743066; calls by dose curve; further: potency means the concentration at half of the fitted maximal effect).
The target of assay [10] is Estrogen receptor (Homo sapiens) (UniProt P03372). The assay can be described thus: qHTS assay to identify small molecule antagonists of the estrogen receptor alpha (ER-alpha) signaling pathway (AID 743069; active means well fitted curve in the direction sought with a large enough effect in the signal ratio in the repeat runs, not every such curve was filed as active; the % refers to the signal ratio). The method, boiled down:
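HEK293 cells stably carrying an ER-alpha-UAS-bla beta-lactamase reporter were pre-cultured overnight in 2% charcoal-stripped FBS medium. Test compounds in DMSO were added together with 17beta-estradiol for 18 hr at 37C. Read-out was fluorescence after 2 hr with LiveBLAzer B/G FRET substrate at room temperature.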

Assay [11] can be described thus: qHTS assay to identify small molecule antagonists of the estrogen receptor alpha (ER-alpha) signaling pathway - cell viability counter screen (AID 743074; calls by dose curve; further: nearly all actives have a fitted effect of over 45% in size).
Assay [12] has as its target Estrogen receptor (Homo sapiens) (UniProt P03372). The assay can be described thus: qHTS assay to identify small molecule agonists of the estrogen receptor alpha (ER-alpha) signaling pathway (AID 743075; calls by dose curve).
The target is the same in assay [13]. In words: qHTS assay to identify small molecule agonists of the estrogen receptor alpha (ER-alpha) signaling pathway using the BG1 cell line (AID 743079). Further: nearly all actives have a fitted effect of over 20% in size.
The nature of assay [14]: qHTS assay to identify small molecule antagonists of the estrogen receptor alpha (ER-alpha) signaling pathway using the BG1 cell line (AID 743080; calls by dose curve;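 further: BG1 cells stimulated with 17beta-estradiol alongside compound; series mostly up to about 70 µM; nearly all actives have a fitted effect of over 25% in size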). A digest of the protocol:
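Readout is ONE-Glo luminescence, taken 30 min at room temperature after reagent addition, preceded by a CellTiter-Fluor viability read; BG1-Luc-4E2 cells had received compound and 17beta-estradiol for 21.5 h at 37 C.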

Assay [15] is described as follows: qHTS assay to identify small molecule antagonists of the estrogen receptor alpha (ER-alpha) signaling pathway using the BG1 cell line - cell viability counter screen (AID 743081).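 Further: compound given together with 17beta-estradiol as the ER stimulus; series mostly up to about 70 µM; nearly all actives have a fitted effect of over 45% in size.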
Assay [16] addresses Aromatase (Homo sapiens) (UniProt P11511). The assay can be described thus: qHTS assay to identify aromatase inhibitors (AID 743083). Further: series mostly up to about 70 µM; nearly all actives have a fitted effect of over 55% in size.
Assay [17] addresses Androgen receptor (Homo sapiens) (UniProt P10275). In words: qHTS assay to identify small molecule antagonists of the androgen receptor (AR) signaling pathway (AID 743035; active means well fitted inhibition curve with a large enough effect in the signal ratio in the repeat runs, not every such curve was filed as active; the % refers to the signal ratio). The method, boiled down: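 HEK293 cells stably carrying a UAS-driven beta-lactamase reporter (AR-UAS-bla GripTite) were plated for 4 h at 37C, then given compound and the agonist R1881 and incubated 16 h. Reporter activity was read by LiveBLAzer B/G FRET fluorescence after 2 h at room temperature.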

The target is the same in assay [18]. In words: qHTS assay to identify small molecule agonists of the androgen receptor (AR) signaling pathway (AID 743036; active means well fitted activation curve with a large enough effect in the signal ratio in the repeat runs, with a control signal flat, not every such curve was filed as active; the % refers to the signal ratio). The method, boiled down: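 In this Tox21 qHTS, 2,000 HEK293 AR-bla cells per well were incubated with compounds for 16 h at 37C and 5% CO2. Fluorescence intensity was recorded 2 h after adding LiveBLAzer B/G FRET substrate at room temperature.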

The target is the same in assay [19]. In words: qHTS assay to identify small molecule agonists of the androgen receptor (AR) signaling pathway using the MDA cell line (AID 743040; further: nearly all actives have a fitted effect of over 20% in size). The method, boiled down:
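MDA-kb2 breast carcinoma cells stably carrying an MMTV-driven luciferase reporter (AR- and GR-responsive) were seeded and held 5 h at 37C, 0% CO2, then exposed to compounds in DMSO for 16 h. Luminescence was read 30 min after ONE-Glo addition.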

For assay [20] the target is unchanged. The assay can be described thus: qHTS assay to identify small molecule antagonists of the androgen receptor (AR) signaling pathway using the MDA cell line (AID 743042; further: nearly all actives have a fitted effect of over 55% in size). A digest of the protocol:
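MDA-kb2 cells (human breast carcinoma, stably carrying an MMTV-luciferase reporter responsive to AR and GR) were plated at 3,000 cells/well and preincubated 5 hr at 37C, then given compound plus R1881 agonist for 16 h. ONE-Glo luminescence was read.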

Chain of Estrogen receptor (Homo sapiens) (P03372 whole entry, looked up): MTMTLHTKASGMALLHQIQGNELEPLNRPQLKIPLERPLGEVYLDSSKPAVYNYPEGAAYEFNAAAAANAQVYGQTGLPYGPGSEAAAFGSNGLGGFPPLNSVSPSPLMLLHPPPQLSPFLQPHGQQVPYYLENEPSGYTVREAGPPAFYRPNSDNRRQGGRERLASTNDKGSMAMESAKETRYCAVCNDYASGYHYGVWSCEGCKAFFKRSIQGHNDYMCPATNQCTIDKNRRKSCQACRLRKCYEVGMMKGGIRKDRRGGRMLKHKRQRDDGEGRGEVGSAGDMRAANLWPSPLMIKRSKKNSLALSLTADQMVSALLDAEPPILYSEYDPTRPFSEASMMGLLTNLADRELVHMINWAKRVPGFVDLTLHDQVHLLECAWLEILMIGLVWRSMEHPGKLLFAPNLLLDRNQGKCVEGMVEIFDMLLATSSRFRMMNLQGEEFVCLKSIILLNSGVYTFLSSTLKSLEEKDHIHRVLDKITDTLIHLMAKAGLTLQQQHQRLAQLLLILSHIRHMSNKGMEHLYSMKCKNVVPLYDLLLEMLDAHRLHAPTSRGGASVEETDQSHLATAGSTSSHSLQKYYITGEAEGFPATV
Chain of Aromatase (Homo sapiens) (P11511 whole entry, looked up): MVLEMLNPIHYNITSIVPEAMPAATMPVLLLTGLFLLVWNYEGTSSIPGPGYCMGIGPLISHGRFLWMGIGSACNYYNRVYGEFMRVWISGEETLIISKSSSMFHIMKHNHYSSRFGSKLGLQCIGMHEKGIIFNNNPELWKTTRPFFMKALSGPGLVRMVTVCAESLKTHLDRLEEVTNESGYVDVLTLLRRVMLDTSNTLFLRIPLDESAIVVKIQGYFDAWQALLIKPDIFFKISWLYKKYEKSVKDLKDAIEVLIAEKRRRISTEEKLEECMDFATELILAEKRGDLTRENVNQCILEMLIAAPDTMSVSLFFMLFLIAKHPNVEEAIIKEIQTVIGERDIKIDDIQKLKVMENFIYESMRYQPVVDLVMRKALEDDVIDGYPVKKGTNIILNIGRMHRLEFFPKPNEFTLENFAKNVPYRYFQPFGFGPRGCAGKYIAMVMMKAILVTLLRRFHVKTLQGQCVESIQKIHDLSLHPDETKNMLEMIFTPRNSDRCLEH
Chain of Androgen receptor (Homo sapiens) (P10275 whole entry, looked up): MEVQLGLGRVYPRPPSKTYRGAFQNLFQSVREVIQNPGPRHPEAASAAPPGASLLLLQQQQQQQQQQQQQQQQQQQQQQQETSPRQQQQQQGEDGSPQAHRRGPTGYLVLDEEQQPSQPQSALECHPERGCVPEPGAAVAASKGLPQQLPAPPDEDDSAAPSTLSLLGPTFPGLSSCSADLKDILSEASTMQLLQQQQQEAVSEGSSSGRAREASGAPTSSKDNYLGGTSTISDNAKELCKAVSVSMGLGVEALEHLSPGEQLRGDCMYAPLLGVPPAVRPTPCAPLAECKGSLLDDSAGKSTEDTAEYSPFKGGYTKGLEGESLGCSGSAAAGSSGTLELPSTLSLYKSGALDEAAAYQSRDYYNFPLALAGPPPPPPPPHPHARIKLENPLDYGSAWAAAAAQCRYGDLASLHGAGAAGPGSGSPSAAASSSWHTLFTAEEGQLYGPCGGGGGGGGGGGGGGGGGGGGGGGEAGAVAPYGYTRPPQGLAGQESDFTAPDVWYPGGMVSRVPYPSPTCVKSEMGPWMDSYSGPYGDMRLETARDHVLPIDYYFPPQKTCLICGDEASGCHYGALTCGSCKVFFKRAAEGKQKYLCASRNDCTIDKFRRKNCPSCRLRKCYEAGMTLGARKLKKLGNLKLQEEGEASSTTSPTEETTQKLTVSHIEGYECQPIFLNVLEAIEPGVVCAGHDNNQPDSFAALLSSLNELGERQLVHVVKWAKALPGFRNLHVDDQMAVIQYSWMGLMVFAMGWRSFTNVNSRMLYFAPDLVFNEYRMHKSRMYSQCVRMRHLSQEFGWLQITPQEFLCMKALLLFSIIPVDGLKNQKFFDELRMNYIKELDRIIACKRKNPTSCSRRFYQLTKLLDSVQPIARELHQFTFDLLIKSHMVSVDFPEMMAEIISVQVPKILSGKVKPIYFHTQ

`CCOC(=O)CC#N`: the Potency result in assay [1], in assay [2], in [3], in [4], in [7] and in assay [8] was “inactive” each time. The Potency result in [9], in assay [10], in assay [11], in assay [12] and in [13] was “inactive” throughout. For the same molecule, the outcome in [5], in [6], in [14], in assay [15] and in assay [16] was inactive.

On to `CCC(O)C(C)(C)C` (stereo not given), for which the Potency result in assay [1], in assay [2], in [3], in assay [4], in assay [7] and in assay [8] was “inactive” each time. The Potency entry in [9], in assay [10], in assay [11] and in [12] was “inactive” each time. For the same molecule, the molecule was called inactive in assay [5], in assay [6], in assay [14], in [15] and in assay [16].

For the molecule `CCC(C)N` (stereo not given), the Potency entry in [1], in [2], in [3], in assay [4], in assay [7] and in assay [8] was “inactive” each time. Also, the Potency result in assay [9], in assay [10], in [11], in [12] and in [13] was “inactive” throughout. In addition, the molecule was called inactive in assay [5], in assay [6], in [14], in [15] and in assay [16].

On to `F[Si-2](F)(F)(F)(F)F`, for which the Potency entry in assay [1], in assay [2], in assay [3], in assay [4], in assay [7] and in assay [8] was “inactive” each time. The Potency result in assay [9], in assay [10], in assay [11], in [12] and in [13] was “inactive” throughout. The result in assay [5], in [6], in assay [14], in [15] and in [16] was inactive.

Regarding `Cc1c(C(C)C)c(=O)n(-c2ccccc2)n1C`, the Potency entry in [1], in assay [2], in assay [3], in [4], in assay [7] and in assay [8] was “inactive” throughout. Besides, the Potency entry in [9], in [10], in [11], in assay [12] and in assay [13] was “inactive” each time. Also, the outcome in assay [5], in assay [6], in assay [14], in assay [15] and in assay [16] was inactive.

For the molecule `CCCCCCCCCCC`, the Potency result in assay [1], in assay [2], in [3], in assay [4], in [17] and in assay [7] was “inactive” each time. Further, the Potency entry in assay [8], in assay [10], in assay [11], in assay [12] and in [13] was “inactive” each time. Moreover, the result in [5], in assay [18], in [19], in assay [6], in assay [20] and in [14] was inactive. The outcome in [15] and in assay [16] was inactive. In addition, the Potency in [9] was 54.5 µM (active).

For `Cc1ccccc1C(=O)N1CC/C(=N\OS(=O)(=O)O)c2ccc(Cl)cc21`, the Potency entry in assay [1], in [2], in assay [3], in assay [4], in assay [7] and in [8] was “inactive” each time. Also, the Potency result in assay [9], in assay [10], in [12] and in assay [13] was “inactive” throughout. Also, the result in assay [5], in [6], in assay [14], in assay [15] and in assay [16] was inactive.

Turning to `CCCCCCCC/C=C\CCCCCCCC(=O)OC[C@@H](O)[C@H]1OC[C@H](O)[C@H]1O`, the Potency entry in assay [1], in assay [2], in [3], in assay [4], in assay [7] and in [8] was “inactive” in each case. Also, the Potency result in [9], in assay [10], in assay [11], in [12] and in assay [13] was “inactive” each time. Moreover, the result in assay [5], in assay [6], in [14], in [15] and in [16] was inactive.
